N370S GC mod: N370S glucocerebrosidase modulation, Gaucher chaperone candidate | P04062 | N370S GC spleen homogenate, 4MU-glucoside fluorescence | Potency, µM (top dose mostly 59.4 µM), for the others: at the highest dose activity change, negative = inhibition, hits mostly inhibitors | 0.092% of 330,000 active | AID 2101;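 also: potency is read from the fitted curve at half-maximal effect; 0% = full enzyme activity and -100% = no enzyme basal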
GAA inhib: inhibitors of human lysosomal alpha-glucosidase. 0.005% of 200,000 active. P10253. purified human GAA, 4-MU-alpha-glucoside fluorescence. Potency, µM (highest dose often 76.9 µM), inactives show at the highest dose activity change, negative = inhibition, hits mostly inhibitors;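 also: potency is read from the fitted curve at half-maximal effect; plate controls were uninhibited enzyme wells for no effect and no-enzyme background for full effect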
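AC50 values come from Hill fits of compound titrations (up to 77 uM) against 4 nM human enzyme. Substrate 4-methylumbelliferyl-alpha-D-pyranoside at 400 uM, pH 5.0 citrate buffer, 20 min room temperature; fluorescence Ex 365/Em 440 after alkaline stop.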
GLA spleen mod: alpha-galactosidase A (human) modulation; Potency, µM (top dose mostly 80 µM), for the others: at the top dose activity change, negative = inhibition, actives largely listed as inhibitors; AID 2107; human spleen homogenate, 4MU-alpha-Gal fluorescence, 40 min; P06280; 0.008% of 240,000 active;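 also: potency is read from the fitted curve at half-maximal effect; 0% = enzyme with vehicle and -100% = no enzyme basal signal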
Target sequence (P06280 32-429 limits assumed): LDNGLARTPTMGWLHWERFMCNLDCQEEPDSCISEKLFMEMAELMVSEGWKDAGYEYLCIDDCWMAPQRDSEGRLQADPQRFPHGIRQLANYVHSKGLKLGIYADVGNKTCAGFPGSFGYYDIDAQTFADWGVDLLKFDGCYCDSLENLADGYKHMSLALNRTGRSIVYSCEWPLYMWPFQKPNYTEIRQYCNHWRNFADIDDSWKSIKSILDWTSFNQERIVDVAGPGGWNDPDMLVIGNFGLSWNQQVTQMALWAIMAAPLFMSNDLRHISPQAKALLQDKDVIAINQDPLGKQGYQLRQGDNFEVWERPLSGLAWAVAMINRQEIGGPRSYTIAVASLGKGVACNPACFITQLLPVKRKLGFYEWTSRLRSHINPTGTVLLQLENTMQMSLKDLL
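Inhibition or activation of alpha-galactosidase in human spleen homogenate is scored by 4-MU fluorescence after 40 min at 37C, pH 5.0, with 1 mM substrate. AC50s come from concentration-response fitted to the Hill equation.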
GLA inh pH 4.5: inhibitors of human alpha-galactosidase A at pH 4.5. AID 1467. purified enzyme, 4-MU-alpha-Gal fluorescence, pH 4.5. P06280. 230,000 tested, under 10 active. activity change, negative = inhibition, % at 105 µM;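 also: 0% = full activity with enzyme and -100% = basal without enzyme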
GAA spleen mod: lysosomal alpha-glucosidase (human) modulation | P10253 | human spleen homogenate, 4-MU-alpha-glucoside fluorescence | Potency, µM (highest dose often 79.9 µM), for the others: at the highest dose activity change, negative = inhibition, most hits filed as inhibitors | 0.006% of 240,000 active;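 also: potency is read from the fitted curve at half-maximal effect; 0% = enzyme with vehicle and -100% = no enzyme basal signal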
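Enzyme source: human spleen homogenate, 1 ug/well. Buffer 50 mM citric acid/K phosphate pH 5.0, 0.01% Tween-20. 4-MU-alpha-glucoside 1 mM; 37 C x 40 min; NaOH/glycine stop; fluorescence.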
GAA glycogen: alters human alpha-glucosidase cleavage of glycogen; Potency, µM (highest dose often 76.4 µM), for inactives: top-dose activity change, negative = inhibition, most hits filed as inhibitors; recombinant GAA, glycogen substrate, Amplex Red glucose oxidase fluorescence; 0.38% of 300,000 active; AID 2100; P10253;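 also: potency is read from the fitted curve at half-maximal effect; 0% = full enzyme reaction and -100% = no-enzyme basal signal; the screen sought inhibitors and activators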
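Natural-substrate format: glycogen cleavage by 4 nM human enzyme, glucose read by Amplex Red coupling (Ex 573, Em 610 nm). Normalized to enzyme and no-enzyme controls.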
An asterisk follows results filed as active; ? = inconclusive; . = no result given; [ ] = remark or other dose. This is a sample that favours compounds with a hit; in the whole collection about 0.43% have one here. Calls follow the shape of the dose curve; as a rule, active = well fitted curve in the direction sought with a large enough effect; inconclusive = small, poorly fitted or top-dose-only effect, or another doubt; inactive = no such curve, though single readings can be large; an effect the other way counts as inactive or inconclusive.

SMILES	N370S GC mod	GAA inhib	GLA spleen mod	GLA inh pH 4.5	GAA spleen mod	GAA glycogen
Cc1c(C)n(Cc2ccccc2)c2ccc(C(=O)NCCN3CCOCC3)cc12	?	.	.	.	.	8%[76.3 µM]
CCOC(=O)c1c(C)oc2c1cc(O)c1ccccc12	12%	1%	-2%	-13	-13%	?
COc1cccc(OCC(O)CN2CCC(CN3C(=O)c4cccc5cccc(c45)C3=O)CC2)c1 (centres undefined)	6%	-7%	-5%	-2	0%	2%
O=C(COCc1cc(-c2ccco2)on1)Nc1cccc(O)c1	.	.	.	.	.	13%[76.3 µM]
CC/C(=C(/c1ccccc1)c1ccc(OCCN(C)C)cc1)c1ccccc1	.	.	1%	-12	-5%	.
CC(=O)NCCc1ccc(O)c(O)c1	0%	.	-5%	-3	-1%	.
O=C(c1ccc2ncsc2c1)N1CCN(c2ccc(O)cc2)CC1	-2%	-3%	2%	1	1%	9.9µM*
O=C(N/N=C/C1CCCCC1)c1ccccn1	6%	-4%	6%	-6	4%	?
Cc1ccc(C(=O)Nc2ccc3c(c2)OCO3)o1	3%	-14%	-6%	0	-4%	2%
COc1cccc(-c2ccc3ncnc(N(C)C)c3c2)c1	-16%	.	50µM*	.	-8%	.
Cc1ccc2c(=O)cc(C(=O)Nc3c(C(=O)Nc4cccc(Cl)c4)oc4ccccc34)oc2c1	.	.	.	.	.	13%[76.3 µM]
C/C(CC(=O)Nc1ccc(Cl)cc1Cl)=N\NC(=O)c1ccncc1	15%	.	0%	-11	2%	-23%
CCOc1ccc(N(CC(=O)Nc2ccc(CC)cc2)S(=O)(=O)c2c(C)[nH]c(=O)[nH]c2=O)cc1	3.5µM*	.	.	.	.	-18%[76.3 µM]
CCOc1ccc(Cc2n[nH]c(=S)n2N)cc1	0%	4%	-1%	12	-4%	4%
Nc1ccc2nc(-c3cc(Cl)c(N)c(Cl)c3)[nH]c2c1	1%	4%	-3%	0	-1%	12µM*
Fc1ccc(CNc2nc(-c3ccccc3)nc3ccccc23)cc1	14µM*	-3%	-4%	-1	-11%	-8%
C=CCc1c(C)nc(-c2ccccc2)nc1N/N=C(\C)c1ccc(N)cc1	13µM*	-2%	-1%	2	-1%	?
CN1c2ccccc2C(C)(C)C12C=Nc1c(cc(N3CCOCC3)c3ccccc13)O2 (centres undefined)	?	5%	9%	-15	3%	-22%
Cc1ccc(CNc2nc3c([nH]2)c(=O)n(C)c(=O)n3C)cc1	-2%	-3%	1%	4	-6%	4%
CC(C)=CCC/C(C)=C/CC/C(C)=C/CC/C(C)=C/C(=O)O	-9%	.	0%	.	-10%	.
O=C1/C(=C\c2ccc(O)c(O)c2)C(c2ccccc2)=NN1c1ccccc1	4%	4%	2%	-1	-2%	4µM*
C(=N\Nc1nc2ccccc2[nH]1)/c1ccc2c(c1)OCCO2	-5%	-9%	-7%	-10	1%	13µM*
NNc1ccc2nnc(C(F)(F)C(F)(F)C(F)(F)F)n2n1	13%	8%	5%	6	4%	32µM*
CC(C)CCNC(=O)C(CC(C)C)NC(=O)C1OC1C(=O)O (centres undefined)	-1%	.	-13%	.	4%	.
COc1ccc(C)cc1NC(=O)C1CCN(S(=O)(=O)c2c(C)noc2/C=C/c2ccco2)CC1	.	.	.	.	.	20%[76.3 µM]
Cc1cc(C)cc(N(CC(=O)Nc2cccc(C)c2C)S(=O)(=O)c2c(C)[nH]c(=O)[nH]c2=O)c1	2.5µM*	.	.	.	.	12%[76.3 µM]
C1=Cc2ccccc2Nc2ccccc21	3%	.	4%	1	-9%	16µM*
CCN=c1scc(C)n1/N=C/c1ccc(O)c(O)c1O	-22%	-9%	-6%	-20	-16%	16µM*
CCOc1ccc(Cc2nnc(SCC(=O)c3ccc(OC)cc3)o2)cc1	3%	-14%	2%	0	-5%	-8%
